Screening data deposited in PubChem BioAssay by National Center for Advancing Translational Sciences (NCATS).
Giardia kill – Small Molecules that selectively kill Giardia lamblia: qHTS | Giardia lamblia trophozoite viability | activity change, % at 7.66 µM, hits read low | actives 0.15% (n = 340,000); in the data active = activity change below about -80%; inconclusive = between about -30% and that limit;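 note: parasites exposed to compound for two days anaerobically before the ATP read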
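Each well holds 100 Giardia trophozoites and compound. After two days (48 hrs) at 37 deg C in anaerobic conditions, ATP is quantified by luminescence.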
Sfp PPTase inh – qHTS Assay for Inhibitors of Bacillus subtilis Sfp phosphopantetheinyl transferase (PPTase) | Biochemical Sfp PPTase activity, qHTS | 4'-phosphopantetheinyl transferase ffp (Bacillus subtilis), Q9F4F7 | Potency, µM, usual class: inhibitors | actives 3.5% (n = 310,000);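 note: the enzyme is Sfp with the accession as filed and its product quenches rhodamine fluorescence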
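Step 1, compound plus 15 nM Sfp-PPTase, 15 min, room temperature. Step 2, add rhodamine-CoA (5 uM) and BHQ-2-YbbR (12.5 uM). Step 3, read 525/598 nm fluorescence at 0 and 30 min.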
Coupling enz – qHTS Assay for Inhibitors of Fructose-1,6-bisphosphate Aldolase from Giardia Lamblia: Coupling assay counterscreen | coupling enzyme system counterscreen, AmpLite Red fluorescence | activity change, negative = inhibition, % at 58.2 µM, hits read low | actives 0.67% (n = 290,000) | AID 2472, 2010; in the data active = activity change below about -30%
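Compounds tested against the coupling enzymes alone at 57.5 uM final; readout was AmpLite Red fluorescence (525/598 nm) after 20 min at RT.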
ELG1 repair inh – qHTS screen for small molecules that inhibit ELG1-dependent DNA repair in human embryonic kidney (HEK293T) cells expressing luciferase-tagged ELG1 | AID 504467, 2011 | actives 2.3% (n = 330,000) | Potency, µM (highest dose often 46.1 µM), usual class: inhibitors | HEK293T ELG1-luciferase reporter, luminescence, 16 h; DNA damage induced by 5-fluorouridine; note: nearly all actives have a fitted effect of over 55% in size
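Luminescence from the luciferase reporter, measured 30 min after ONE-Glo reagent at room temperature, was the read-out. Beforehand, 2,000 cells per well were exposed for 16 hr at 37 °C to 5-fluorouridine together with compound or vehicle.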
Hits are given with their value; – = inactive; ? = inconclusive; · = not tested or not shown. The list is not random: actives were taken first. Their share in the collection is about 5.5%. Unless noted, calls come from the whole dose curve; as a rule, active = well fitted curve in the direction sought with a large enough effect; inconclusive = small, poorly fitted or top-dose-only effect, or another doubt; inactive = no such curve, though single readings can be large; an effect the other way counts as inactive or inconclusive.

SMILES | Giardia kill | Sfp PPTase inh | Coupling enz | ELG1 repair inh
O=Cc1c(-c2ccccc2)nc2ccccn12 | – | – | – | ?
CCCn1c(C)cc(=O)c2cc(NC(=O)c3ccccn3)ccc21 | – | – | – | 16µM
CCc1ccc(C2=NNC(=Nc3cccc(S(=O)(=O)N(C)C)c3)SC2)cc1 | – | 71µM | – | ?
Cc1nnc(SCC(=O)c2ccc(S(=O)(=O)N3CCOCC3)cc2)n1-c1ccccc1 | – | 31.6µM | – | –
O=C(Nc1nc(-c2ccco2)c(-c2ccco2)s1)C1CC(=O)N(c2ccc3c(c2)OCCO3)C1 (stereo not given) | – | 10µM | – | ?
COC(=O)c1ccc(-c2ccc(C(c3c(C)[nH][nH]c3=O)c3c(C)[nH][nH]c3=O)o2)cc1 | – | 50µM | -45 | –
CSc1nnc(N2C(=O)C(O)=C(C(=O)c3ccco3)C2c2ccccc2F)s1 (stereo not given) | – | – | · | –
CC(C)(C)c1cc(-c2csc(Nc3ccccc3)[n+]2Cc2ccc(C(=O)O)cc2)cc(C(C)(C)C)c1O | – | – | – | 16µM
Cc1c(C(=O)c2ccc(Cl)cc2[N+](=O)[O-])c2ccccn2c1CCC#N | -100 | – | – | –
Cc1ccccc1NC(=O)c1ccc2nc(N3CCOCC3)sc2c1 | – | – | – | ?
Cc1ccc(S(=O)(=O)N[C@H](C(=O)OCn2nnc3ccccc3c2=O)C(C)C)cc1 | – | – | – | 21µM
Cc1cc(SCNC(=O)c2ccccc2)ncn1 | – | 25µM | – | –
O=C(Nc1ccc(N2CCN(C(=O)c3ccco3)CC2)c(Cl)c1)c1c(F)c(F)c(F)c(F)c1F | – | – | – | 18.4µM
CCc1c(C)[nH]n(-c2nc(-c3ccccc3)cs2)c1=O | – | – | – | –
CSCCC(NC(=O)c1ccccc1Cl)C(=O)N1CCCCC1 (stereo not given) | – | · | · | –
CC(C)(C)OC(=O)CNC(=O)c1[nH]cnc1C(=O)Nc1ccc(CNC(=O)OC(C)(C)C)cc1 | – | – | – | ?
O=C(Cc1ccccc1)NC1c2ccccc2-c2ccccc21 | – | 79µM | – | –
Cc1ccc(C(=O)CN2C(=O)NC3(CCCCCC3)C2=O)c(C)c1 | – | · | · | ?
CC(C)(C)Cc1nnc(NC(=O)c2ccco2)s1 | – | – | – | ?
COc1ccc(-c2cc(C(=O)N3CCN(c4ccccc4O)CC3)c3ccccc3n2)cc1OC | – | – | – | 9.2µM
CCOc1ccc(NC(=O)CN2C(=O)/C(=C3\SC(=S)N(C4CCS(=O)(=O)C4)C3=O)c3ccccc32)cc1 (stereo not given) | – | 56µM | – | –
CCN(CC)S(=O)(=O)c1ccc(C(=O)/C=C/c2ccc(-c3ccc([N+](=O)[O-])cc3)o2)cc1 | – | 79µM | – | –
Cc1cc(OCC(=O)OCC(=O)NCc2cccs2)ccc1Cl | – | · | · | –
O=C(c1ccccc1)c1cccc[n+]1[O-] | – | – | – | –
CCc1nc(-c2ccccc2)c2ccccn12 | – | 28.2µM | -43.2 | –
SMILES | Giardia kill | Sfp PPTase inh | Coupling enz | ELG1 repair inh
CN(C)S(=O)(=O)N1CCC(c2ccc(F)cc2)C(COc2ccc3c(c2)OCO3)C1 (stereo not given) | – | – | – | 16µM
O=C(COC(=O)c1cc(S(=O)(=O)N2CCc3ccccc3C2)ccc1Cl)NCc1ccco1 | – | 45µM | – | –
C#CCOc1nc(Nc2cccc([N+](=O)[O-])c2)nc(OCC#C)n1 | – | – | – | 18µM
O=C1CN(C(=O)c2ccc(Br)o2)C(c2ccccc2)c2cc(Cl)ccc2N1 (stereo not given) | – | ? | – | 21µM
Cc1cc(C(=O)Nc2ccc(N3CCCC3)c(Cl)c2)ccc1[N+](=O)[O-] | – | – | – | –
COC(=O)c1c(NC(=O)C2COc3ccccc3O2)sc2c1CCN(C(C)=O)C2 (stereo not given) | – | – | – | ?
Cc1ccc(/C=C/C(=O)N2CCN(S(=O)(=O)c3cccs3)CC2)o1 | – | 14µM | – | –
C/C(=N\NC(=O)c1cc(C)nc2ccccc12)c1ccco1 | – | – | – | –
CC(C)Cc1cc(C(=O)N(C)C2CCCN(Cc3ccccc3F)C2)n(C)n1 (stereo not given) | – | – | – | –
CCCC1=NN2C(=N)/C(=C\c3cc(C)n(Cc4ccccc4)c3C)C(=O)N=C2S1 | – | – | – | –
CCOC(=O)c1c(NC(=O)C2CCCO2)sc(C(N)=O)c1C (stereo not given) | – | – | – | –
COc1ccc(OC)c2[nH]c(=O)c(CCNS(=O)(=O)c3ccc(Cl)cc3)cc12 | – | – | -33 | –
O=C(/C=C/c1ccco1)Nc1ccccc1N1CCCCC1 | – | – | – | –
Cc1c(Cl)cnc(NC(=O)COC(=O)c2ccncc2)c1Cl | – | · | · | –
Cc1ccc(/C=N/NC(=O)CSc2nc3ccccc3n2C)s1 | – | – | -32.4 | –
COc1cc2c(C(=O)NCc3ccc(C)o3)cn(CC(C)C)c(=O)c2cc1OC | – | 45µM | – | ?
COc1cccc(OC)c1C(=O)N1CCN(Cc2ccncc2)CC1 | – | 10µM | – | –
CCn1c2ccccc2c2cc(CN3CCN(C(=O)c4ccco4)CC3)ccc21 | – | 56µM | – | ?
CC1CCN(c2nc3nonc3nc2Nc2ccc(F)cc2)CC1 | – | – | – | ?
CCCCn1c2c(c(=N)c3ccccc31)CCC2 | – | – | – | 1.6µM
COC(=O)c1ccc2c(c1)N(Cc1cc(C)ccc1C)C(=O)c1ccccc1S2=O (stereo not given) | · | – | – | –
COC(=O)c1c(NC(=O)c2ccccc2)sc2c1CC(C)(C)NC2(C)C | – | – | – | –
COc1ccc2nc(Nc3nc(CSc4nc5ccccc5[nH]4)cc(=O)[nH]3)nc(C)c2c1 | – | – | – | 5.8µM
CC(=O)NCCC(=O)Nc1sc2c(c1-c1nc3ccccc3[nH]1)CCCC2 | – | ? | – | 15µM
CCn1ccnc1CN1CCc2c([nH]c3ccccc23)C1C(C)(C)C (stereo not given) | – | – | – | –
SMILES | Giardia kill | Sfp PPTase inh | Coupling enz | ELG1 repair inh
Cc1ccc(C(=O)/C=C/c2ccc(-c3ccc(C)cc3)o2)cc1 | – | 8.9µM | – | –
O=C(CNC(=S)N(Cc1ccccc1)Cc1ccccc1F)NCc1ccccc1 | – | – | – | ?
CCCc1cc(NCC2CCCO2)n2c(nc3ccccc32)c1C#N (stereo not given) | – | – | – | 23µM
O=[N+]([O-])c1cc(CN2CCN(c3ccccc3)CC2)c(O)c2ncccc12 | – | – | – | 4.6µM
O=C(CSc1nc2ccc(Cl)cc2[nH]1)c1ccc2c(c1)OCO2 | – | 79µM | -36 | –
S=C(c1ccc(-c2ccc(Br)cc2)o1)N1CCOCC1 | – | 35µM | – | ?
Cc1[nH]c2ccccc2c1C(c1ccccn1)N1CCCC1 (stereo not given) | – | – | – | –
Cn1c(=O)c2[nH]c(N/N=C(/C#N)C(N)=O)nc2n(C)c1=O | – | 56.2µM | – | –
